# Experimental data: PubChem BioAssay (EPA / NIEHS)
# “And” between values parts separate entries of the source, which are not always exact repeats. Equal entries are not always repeated. Some compounds were tested as several samples or in several runs, with calls that do not always agree. The source made the active and inactive calls. Rule for the calls: active = hit-call score of the fitted dose curve at least 0.9, where 1 is the maximum; inactive = score below 0.9.
# Legend:
# Conditions in all cases: primary human HUVEC with PBMC; actives raise or lower the signal
# [1] = read-out: Interleukin-1 alpha (IL1a), IL1A (gene 3552); assay: BSK_LPS_IL1a: BioMAP Diversity Plus: LPS Assay for Interleukin-1 alpha (IL1a) Biomarker Activity (AID 2283080)
# Method in brief: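 Human umbilical vein endothelial cells co-cultured with peripheral blood mononuclear cells were LPS-stimulated and exposed to test chemicals for 24 h. IL-1 alpha was quantified by ELISA, with bidirectional curve fitting against DMSO as the negative control and baseline.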
# [2] = read-out: Monocyte Chemoattractant Protein-1 (MCP1), CCL2 (gene 6347); assay: BSK_LPS_MCP1: BioMAP Diversity Plus: LPS Assay for Monocyte Chemoattractant Protein-1 (MCP1) Biomarker Activity (AID 2283081);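 for AC50: secreted MCP-1 protein quantified by ELISA in culture supernatant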
# Method in brief: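 HUVEC plus PBMC co-culture (human primary cells, LPS system) exposed to test chemical for 24 h; MCP-1 measured by ELISA. Bidirectional curve fitting against DMSO baseline; parallel SRB total-protein staining flags overt cytotoxicity.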
# [3] = BSK_LPS_PGE2: BioMAP Diversity Plus: LPS Assay for Prostaglandin E2 (PGE2) Biomarker Activity (AID 2283082);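 for AC50: secreted prostaglandin E2 measured by ELISA in LPS-stimulated co-culture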
# Method in brief: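 HUVEC plus human PBMC co-culture stimulated with LPS; secreted PGE2 quantified by ELISA 24 h after chemical dosing. Activity fitted bidirectionally against DMSO baseline; parallel SRB staining (0.1% SRB after 10% TCA fixation, 560 nm) flags overt cytotoxicity.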
# [4] = read-out: Macrophage colony-stimulating factor (MCSF), CSF1 (gene 1435); assay: BSK_LPS_MCSF: BioMAP Diversity Plus: LPS Assay for Macrophage colony-stimulating factor (MCSF) Biomarker Activity (AID 2283083)
# Method in brief: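 Human umbilical vein endothelial cells co-cultured with peripheral blood mononuclear cells were exposed to compound for 24 h. M-CSF levels were measured by ELISA, and bidirectional curve fitting used DMSO as the negative control and baseline.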
# [5] = read-out: Tissue Factor, F3 (gene 2152); assay: BSK_LPS_TissueFactor: BioMAP Diversity Plus: LPS Assay for Tissue Factor Biomarker Activity (AID 2283084)
# Method in brief: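 Human umbilical vein endothelial cells co-cultured with peripheral blood mononuclear cells were dosed and stimulated with LPS. Cell-surface CD142 was quantified by ELISA at 24 h. Activity was fitted bidirectionally against DMSO baseline.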
# [6] = read-out: Tumor necrosis factor (Homo sapiens) (UniProt P01375); assay: BSK_LPS_TNFa: BioMAP Diversity Plus: LPS Assay for Tumour Necrosis Factor alpha (TNFa) Biomarker Activity (AID 2283085);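 for AC50: TNFa protein level quantified by ELISA in the co-culture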
# Method in brief: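 Human umbilical vein endothelial cells co-cultured with PBMC and stimulated with LPS. TNFa was measured by ELISA 24 h after chemical dosing, fitted bidirectionally relative to DMSO.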
# [7] = read-out: Vascular cell adhesion molecule 1 (VCAM1), VCAM1 (gene 7412); assay: BSK_LPS_VCAM1: BioMAP Diversity Plus: LPS Assay for Vascular cell adhesion molecule 1 (VCAM1) Biomarker Activity (AID 2283086)
# Method in brief: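 Human umbilical vein endothelial cells co-cultured with PBMC and stimulated with LPS; VCAM-1 measured by ELISA 24 h after dosing. Bidirectional curve fitting against DMSO baseline; cytotoxicity tracked in parallel by SRB total-protein staining.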
# [8] = read-out: CD38, CD38 (gene 952); assay: BSK_SAg_CD38: BioMAP Diversity Plus: SAg Assay for CD38 Biomarker Activity (AID 2283087)
# Method in brief: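 Human HUVEC plus PBMC co-culture stimulated with superantigen; CD38 measured by ELISA 24 h after chemical dosing. Fluorescence read-out, bidirectional fit against DMSO; cytotoxicity tracked in parallel by SRB and Alamar Blue.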
# [9] = read-out: CD40, CD40 (gene 958); assay: BSK_SAg_CD40: BioMAP Diversity Plus: SAg Assay for CD40 Biomarker Activity (AID 2283088)
# Method in brief: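 Human umbilical vein endothelial cells co-cultured with PBMC; CD40 levels measured by ELISA with fluorescence read-out 24 h after chemical dosing. Gain or loss of signal fitted bidirectionally against DMSO baseline.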
# [10] = read-out: CD69, CD69 (gene 969); assay: BSK_SAg_CD69: BioMAP Diversity Plus: SAg Assay for CD69 Biomarker Activity (AID 2283089);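 for AC50: cell surface CD69 protein quantified by ELISA with fluorescence detection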
# Method in brief: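 Values derive from bidirectional fitting relative to DMSO vehicle. Cells: umbilical vein endothelium plus peripheral blood mononuclear cells, treated 24 h before fluorescent ELISA for CD69.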
# Chain of Tumor necrosis factor (Homo sapiens) (P01375 whole entry, looked up): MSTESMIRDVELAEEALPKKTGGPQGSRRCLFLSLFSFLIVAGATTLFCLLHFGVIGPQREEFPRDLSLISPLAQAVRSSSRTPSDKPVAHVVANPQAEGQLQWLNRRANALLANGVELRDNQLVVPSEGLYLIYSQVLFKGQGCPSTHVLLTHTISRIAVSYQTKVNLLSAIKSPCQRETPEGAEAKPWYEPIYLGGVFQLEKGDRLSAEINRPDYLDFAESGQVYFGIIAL
Structure (SMILES),outcome [1],outcome [2],outcome [3],outcome [4],outcome [5],outcome [6],outcome [7],outcome [8],outcome [9],outcome [10],AC50 [1],AC50 [2],AC50 [3],AC50 [6],AC50 [7],AC50 [8],AC50 [9],AC50 [10],AC50 [4],AC50 [5]
CCCCC(CC)COC(=O)CCCCC(=O)OCc1ccccc1 (centres undefined),inactive,inactive,inactive,inactive,inactive,inactive,inactive,inactive,inactive,inactive,–,–,–,–,–,–,–,–,–,–
CCc1ccc(CCOc2ccc(CC3SC(=O)NC3=O)cc2)nc1 (centres undefined),inactive,inactive,inactive,inactive,inactive,inactive,inactive,inactive,inactive,inactive,–,–,–,–,–,–,–,–,–,–
O=C(O)Cc1cc(I)c(Oc2cc(I)c(O)c(I)c2)c(I)c1,–,–,–,inactive,inactive,–,–,–,–,–,21.2 µM (active),23.9 µM (active),15.1 µM (active),17.4 µM (active),13.4 µM (active),21.3 µM (active),18.5 µM (active),15.3 µM (active),–,–
CC(C)(C)c1cccc(C(C)(C)C)c1O,inactive,inactive,inactive,inactive,inactive,inactive,inactive,inactive,inactive,inactive,–,–,–,–,–,–,–,–,–,–
CCCCOCCO,inactive,inactive,inactive,inactive,inactive,inactive,inactive,inactive,inactive,inactive,–,–,–,–,–,–,–,–,–,–
CCc1nn(C2CCCCC2)c2cc(C3(C#N)CCC(C(=O)O)CC3)ccc12 (centres undefined),–,–,inactive,–,inactive,–,–,–,–,–,1.15 µM (active),10.1 µM (active),–,0.358 µM (active),2.43 µM (active),20 µM (active),10.6 µM (active),5.47 µM (active),1.85 µM (active),–
OCCC(F)(F)C(F)(F)C(F)(F)C(F)(F)C(F)(F)C(F)(F)C(F)(F)C(F)(F)F,inactive,inactive,inactive,inactive,inactive,inactive,–,inactive,inactive,inactive,18.7 µM (active) and 23.8 µM (active),30.8 µM (active) and 21.8 µM (active),–,47.6 µM (active),24.3 µM (active) and 33.3 µM (active) and 18.8 µM (active),29.1 µM (active) and 27.8 µM (active),29.1 µM (active) and 23.8 µM (active),26 µM (active) and 38.3 µM (active),43.2 µM (active) and 5.95 µM (active),45.6 µM (active)
CCCOC(=O)c1ccc(O)cc1,inactive,inactive,–,inactive,inactive,inactive,inactive,inactive,inactive,inactive,–,–,9.7 µM (active),–,–,–,–,–,–,–
FC(F)(I)C(F)(F)C(F)(F)C(F)(F)C(F)(F)C(F)(F)I,–,–,inactive,–,–,–,–,–,–,–,18 µM (active) [middle of 5 runs],36.5 µM (active) [middle of 5 runs],7.63 µM (active) and 7.34 µM (active) and 7.24 µM (active),20.2 µM (active) [middle of 5 runs],–,–,–,–,–,–
CC(C)CCCCCCOC(=O)CCCCC(=O)OCCCCCCC(C)C,inactive,inactive,inactive,inactive,inactive,inactive,inactive,inactive,inactive,inactive,–,–,–,–,–,–,–,–,–,–
C[C@@H]1C[C@H]2[C@@H]3CCC4=CC(=O)C=C[C@]4(C)[C@@]3(F)[C@@H](O)C[C@]2(C)[C@@]1(O)C(=O)COP(=O)(O)O,inactive,inactive,inactive,inactive,inactive,–,inactive,inactive,inactive,inactive,–,–,9.37 µM (active) and 3.63 µM (active),4.47 µM (active) and 3.6 µM (active) and 5.06 µM (active),–,–,2.65 µM (active),–,–,–
Cc1cc(CCN2CCN(c3nsc4ccccc34)CC2)cc2c1NC(=O)CC2(C)C,–,–,–,–,–,–,–,–,–,–,10.3 µM (active),26.8 µM (active),5.37 µM (active),8.98 µM (active),26 µM (active),13.4 µM (active),14.2 µM (active),14.4 µM (active),15.3 µM (active),32.8 µM (active)
CCCCCCCCCCCCc1ccccc1S(=O)(=O)O,inactive,inactive,inactive,inactive,inactive,inactive,inactive,inactive,inactive,inactive,–,–,–,–,–,–,–,–,–,–
CN(C)C=O,inactive,inactive,inactive,inactive,inactive,inactive,inactive,inactive,inactive,inactive,–,–,–,–,–,–,–,–,–,–
COCC(C)O (centres undefined),inactive,inactive,inactive,inactive,inactive,inactive,inactive,inactive,inactive,inactive,–,–,–,–,–,–,–,–,–,–
COCC(C)OCC(C)O (centres undefined),inactive,inactive,inactive,inactive,inactive,inactive,inactive,inactive,inactive,inactive,–,–,–,–,–,–,–,–,–,–

Structure (SMILES),outcome [1],outcome [2],outcome [3],outcome [4],outcome [5],outcome [6],outcome [7],outcome [8],outcome [9],outcome [10],AC50 [1],AC50 [2],AC50 [3],AC50 [6],AC50 [7],AC50 [8],AC50 [9],AC50 [10],AC50 [4],AC50 [5]
NCC(F)(F)C(F)(F)C(F)(F)C(F)(F)C(F)(F)C(F)(F)C(F)(F)F,inactive,inactive,inactive,inactive,inactive,inactive,inactive,inactive,inactive,inactive,–,–,–,–,–,–,–,–,–,–
CC(=O)NC1(c2cccc(F)c2)CCN(CC[C@@]2(c3ccc(Cl)c(Cl)c3)CN(c3ccccc3)C(=O)CO2)CC1,–,–,inactive,inactive,inactive,inactive,–,–,–,–,24.9 µM (active),16.6 µM (active),–,–,16.6 µM (active),26.7 µM (active),30.5 µM (active),25.2 µM (active),–,–
CCCCCCCC(=O)O,inactive,inactive,inactive,inactive,inactive,inactive,inactive,inactive,inactive,inactive,–,–,–,–,–,–,–,–,–,–
NC(=O)N(O)[C@@H]1C=C[C@H](Oc2cccc(Oc3ccc(F)cc3)c2)C1,inactive,inactive,–,inactive,inactive,inactive,inactive,–,inactive,inactive,–,–,8.49 µM (active),–,–,26.3 µM (active),–,–,–,–
CC(=O)CC(C)(C)O,inactive,inactive,inactive,inactive,inactive,inactive,inactive,inactive,inactive,inactive,–,–,–,–,–,–,–,–,–,–
O=C(OCCOCCOC(=O)c1ccccc1)c1ccccc1,inactive,inactive,inactive,inactive,inactive,–,inactive,inactive,inactive,inactive,–,–,–,3.97 µM (active),–,–,–,–,–,–
NC(=O)N1C(=O)C(C(=O)c2cc(Cl)cs2)c2cc(F)c(Cl)cc21 (centres undefined),–,–,–,inactive,–,inactive,inactive,–,–,–,20 µM (active),5.47 µM (active),0.345 µM (active),–,–,24.9 µM (active),16.4 µM (active),20 µM (active),–,11.1 µM (active)
CCC(C)(C)C1CCC(O)CC1 (centres undefined),inactive,inactive,inactive,inactive,inactive,inactive,inactive,inactive,inactive,inactive,–,–,–,–,–,–,–,–,–,–
OCCC(F)(F)C(F)(F)C(F)(F)C(F)(F)C(F)(F)C(F)(F)F,inactive,inactive,inactive,inactive,inactive,inactive,inactive,inactive,inactive,inactive,–,–,–,–,48.9 µM (active),50.4 µM (active),56.3 µM (active),51.3 µM (active),46.8 µM (active),–
CC[C@H](c1ccc(O)cc1)[C@@H](CC)c1ccc(O)cc1,–,–,–,–,–,–,–,–,–,–,31.3 µM (active),33.8 µM (active),38.1 µM (active),30.6 µM (active),29 µM (active),19.1 µM (active),20.7 µM (active),20.6 µM (active),22.4 µM (active),32 µM (active)
CN1CCC[C@H]1c1cccnc1,inactive,inactive,inactive,inactive,inactive,inactive,inactive,inactive,inactive,inactive,–,–,–,–,–,–,–,–,–,–
CC(C)(C)c1ccc(O)c(C(C)(C)C)c1,–,–,–,–,–,–,–,–,–,–,14.4 µM (active),26.7 µM (active),16.9 µM (active),13.2 µM (active),19.4 µM (active),14.5 µM (active),20 µM (active),24.8 µM (active),13.4 µM (active),20 µM (active)
CCCCCCCCC(=O)O,inactive,inactive,inactive,inactive,inactive,inactive,inactive,inactive,inactive,–,–,–,–,–,–,–,–,–,–,–
CCC(=C(c1ccc(O)cc1)c1ccc(OCCN(C)C)cc1)c1ccccc1,–,–,–,–,–,–,–,–,–,–,8.66 µM (active),9.72 µM (active),19.8 µM (active),13.6 µM (active),12.6 µM (active),8.38 µM (active),11.1 µM (active),9.48 µM (active),7.5 µM (active),13 µM (active)
CCCCCCC(=O)O,inactive,inactive,inactive,inactive,inactive,inactive,inactive,inactive,inactive,inactive,–,–,–,–,–,–,–,–,–,–
CC1=C(/C=C/C(C)=C/C=C/C(C)=C/C(=O)O)C(C)(C)CCC1,inactive,inactive,–,–,inactive,–,–,–,–,–,–,–,0.918 µM (active),0.358 µM (active),24.3 µM (active),21.9 µM (active),20.5 µM (active),8.54 µM (active),4.31 µM (active),–
